The list is not random: actives were taken first. Their share in the collection is about 19%.
HT1080 IDH1KD tx – qHTS for induction of synthetic lethality in tumor cells producing 2HG: qHTS for the HT-1080-IDH1KD cell line | 360,000 compounds, 2% hits | Potency, µM (highest dose often 46.1 µM), for inactives: top-dose activity, negative = toxicity, hits mostly cytotoxic | HT-1080 IDH1 knockdown viability, ATP luminescence, 48 h;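 further: potency means the concentration at half of the fitted maximal effect; 0% = DMSO wells and -100% = cell-free medium wells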
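Using the IDH1-knockdown HT-1080 line run in the same batch and compound series as the NT line, viability after 48 h at 37 °C was determined by CellTiter-Glo luminescence and expressed as % activity.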
TDP1 cell noCPT – qHTS for Inhibitors of human tyrosyl-DNA phosphodiesterase 1 (TDP1): qHTS in cells in absence of CPT | DT40 Tdp1-/- hTDP1 cells, no CPT, ATP luminescence, 48 h | AID 686978, 2013 | 420,000 compounds, 15% hits | Potency, µM (highest dose often 46.2 µM), for the others: at the top dose activity change, negative = growth inhibition, most hits filed as inhibitors; further: potency means the concentration at half of the fitted maximal effect; nearly all actives have a fitted effect of over 55% in size
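A cellular qHTS used chicken DT40 cells lacking endogenous Tdp1 but carrying stably transfected human TDP1. Compounds were applied without camptothecin, and cell growth kinetics were judged by ATP-dependent luminescence after ≥48 hr.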
TDP1 cell CPT – qHTS for Inhibitors of human tyrosyl-DNA phosphodiesterase 1 (TDP1): qHTS in cells in presence of CPT. 420,000 compounds, 12% hits. Potency, µM (highest dose often 46.2 µM), inactives show at the highest dose activity change, negative = growth inhibition, actives largely listed as inhibitors. chicken DT40 Tdp1-/-;hTDP1 cells + 20 nM CPT, ATP luminescence, 48 h; further: potency means the concentration at half of the fitted maximal effect; nearly all actives have a fitted effect of over 55% in size
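Cell growth measured by CellTiter-Glo luminescence after a minimum 48 h, 37 C compound exposure with 20 nM CPT in Tdp1-knockout DT40 cells stably expressing hTDP1, seeded 400/well; qHTS titration format.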
HT1080NT lethal – qHTS for induction of synthetic lethality in tumor cells producing 2HG: qHTS for the HT-1080-NT fibrosarcoma cell line | HT-1080-NT fibrosarcoma viability, CellTiter-Glo ATP luminescence, 48 h | Potency, µM (highest dose often 46.1 µM), for the others: at the highest dose activity, negative = less viability, actives largely listed as cytotoxic | 360,000 compounds, 1.6% hits | AID 686970, 2013;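 further: NT is the 2HG producing partner of a matched IDH1 knockdown line; potency means the concentration at half of the fitted maximal effect; 0% = DMSO-treated cells and -100% = media-only wells without cells; nearly all actives have a fitted effect of over 55% in size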
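Luminescent CellTiter-Glo readout after 48 hours of compound exposure at 37 degrees C defined viability of HT-1080-NT cells. Activity was normalized to DMSO wells and cell-free media wells; concentration-response curves were fitted and assigned curve classes.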
IL1B secr inh – qHTS for Inhibitors of Inflammasome Signaling: IL-1-beta AlphaLISA Primary Screen; 360,000 compounds, 4.7% hits; THP-1 LPS/ATP IL-1B secretion, AlphaLISA, 16 h; stronger effect = lower value; activity change, % at 57.5 µM; in the data active means activity change below about -50%; inconclusive means mostly about -30% to -49%
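THP-1 cells pretreated 1 hr with compounds (up to 57.5 uM final), then stimulated with LPS (250 ng/mL final) plus ATP (1.25 mM final); secreted IL-1B measured by AlphaLISA after 16 hr, decreased signal indicating inhibition.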
The depositor's hits bear a star; u = inconclusive; x = not tested or not shown; [ ] = remark or other dose. Unless noted, the call rests on the fitted dose curve; in most records, active means well fitted curve in the direction sought with a large enough effect; inconclusive means small, poorly fitted or top-dose-only effect, or another doubt; inactive means no such curve, though single readings can be large; an effect the other way counts as inactive or inconclusive. Unless noted, on the % scale 0 is the no-effect control and ±100 the full control effect.

SMILES	HT1080 IDH1KD tx	TDP1 cell noCPT	TDP1 cell CPT	HT1080NT lethal	IL1B secr inh
Cc1nc2c(-c3ccc(F)cc3)c(C)nn2c(C)c1CCC(=O)NCc1ccc(Cl)cc1	x	-30.0%	-10.3%	x	x
Cc1csc2nc(CN3CCN(CC(=O)N(C)C)CC3)cc(=O)n12	8.5%	-15.5%	20.3%	2.9%	17.3
CCOC(=O)C1C(=O)OC(C)(C)C1C(CC)C(=O)c1c(C)cc(C)cc1C (stereo unspecified)	4.0%	9.2µM*	18.4µM*	5.6%	59.1
CCC(C(=O)Nc1ccccc1OC)n1c(C(=O)OC)cc2sc(Cl)cc21 (stereo unspecified)	x	u	-21.2%	x	x
CC1CCCCC1NC(=O)Cn1cnc2sccc2c1=O (stereo unspecified)	1.9%	-6.4%	-27.4%	8.3%	-10.6
CCOC(=O)COc1coc(CN2CCN(c3ccc(F)cc3)CC2)cc1=O	10.3%	20.3%	15.5%	5.5%	20.4
CCCCNc1sc(S(=O)(=O)CCC)nc1S(=O)(=O)c1ccc(C)cc1	x	20.6µM*	u	x	x
CC(C)(C)c1ccc(C(=O)NC(=O)COC(=O)c2ccco2)cc1	-19.7%	-27.4%	u	-16.3%	17.9
COc1ccc(Cn2ccnc2SCC(=O)NCc2ccccc2)cc1	x	u	16.4µM*	x	x
CCOC(=O)[C@@H]1[C@H]2COc3ccc(Br)cc3[C@@H]2N2C(=O)N(c3ccc(C(F)(F)F)cc3)C(=O)[C@@]12C	-2.0%	23.1µM*	20.6µM*	2.6%	12.8
Cc1cccc2nc(CNC(=O)CN3Cc4cc(Cl)ccc4OC(C)C3)cn12 (stereo unspecified)	x	5.8µM*	4.11µM*	x	x
Cc1ccc2c(c1)C(c1ccccc1)N(C(=O)COc1ccc(Cl)cc1Cl)CC(=O)N2 (stereo unspecified)	x	20.6µM*	20.6µM*	x	x
CCn1cc(C(=O)O)c(=O)c2cc(F)c(N3CCNC(C)C3)c(F)c21 (stereo unspecified)	x	u	14.6µM*	x	x
Cc1ccc(NC(=O)C(C)N=C2NS(=O)(=O)c3ccccc32)cc1F (stereo unspecified)	0.4%	u	-24.4%	13.8%	-0.8
COc1ccc2c(c1)-c1nc(-n3ncc(C(=O)N(C)CCO)c3C3CC3)ncc1CC2	x	-22.0%	3.2%[9.04 µM]	x	x
COc1ccc(CN(C)C(=O)CCNS(=O)(=O)c2ccccc2)c(OC)c1	4.2%	-30.6%	-23.4%	5.4%	-12.0
CC1Sc2ccc(S(=O)(=O)CCC(=O)NC3CCCC(C)C3C)cc2NC1=O (stereo unspecified)	-2.2%	20.6µM*	20.6µM*	-10.0%	21.8
COc1ccc(C2CC(O)(c3ccccc3)Oc3cc(OC)cc(OC)c32)cc1 (stereo unspecified)	-1.4%	u	23.1µM*	-5.4%	u
COc1ccccc1NC(=O)CCCN1C(=O)C2CC=CCC2C1=O (stereo unspecified)	14.5%	0.2%	10.9%	6.1%	-8.5
CCOc1cc2c(C#N)c(N3CCCCC3)nc(N)c2c(N)n1	-19.1%	u	u	-25.3%	-0.4
O=C(NCCC1=CCCCC1)C1CCC(CNc2nc(=S)[nH]c3ccccc23)CC1 (stereo unspecified)	-8.5%	16.4µM*	u	-1.7%	-26.7
CCCCNC(=O)C1CCN(Cc2ccc(OCc3ccccc3)cc2)CC1	u	u	u	u	-7.8
Cc1cc(-n2[nH]c(C)c(C)c2=O)nc(-c2ccccc2O)n1	u	u	16.4µM*	-18.3%	81.5
O=C(C[n+]1ccn(-c2ccccc2)c1)c1ccc([N+](=O)[O-])cc1	-17.4%	16.4µM*	14.6µM*	-29.4%	54.3

Assay outcomes (PubChem BioAssay)
